This note sets out measurements from PubChem BioAssay AID624351 (Southern Research Specialized Biocontainment Screening …, 2012).

The whole screen tested about 2,400 compounds, of which about 1,400 (58%) were called active. So high a share suggests a set chosen from earlier hits. Some of the results follow. A number with no mark means an inactive call.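 Rule for the calls: active = inhibition of 30% or more at any tested dose; inconclusive = primary hits over the limit that were never retested; inactive = the rest.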

The experiment is described as follows: ADP Hunter readout inhibition without MgcRacGAP – biochemical, coupled enzyme counter-screen, artefact control for MgcRacGAP inhibitor project, dose response (AID 624351).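 For inhibition: 0% = median positive control wells and 100% = median negative control wells.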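 Note: signal is the ADP detection kit reading of free GDP without any GAP enzyme.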 Particulars: fluorescence, no MgcRacGAP; series mostly up to 80 µM; inhibition: at the top concentration. For orientation: A counterscreen serves to expose hits that act by an unwanted route or on another target.
By IC50 is commonly meant the concentration that gives 50% inhibition. Consider `CN(C)/N=C/c1ccc(N2CCOCC2)cc1`, for which the IC50 is 60.4 µM (active). Same read-out and setting: next, `COc1ccc2nc(C)cc(SCC(=O)N/N=C/c3ccc(O)c(O)c3)c2c1`: 28 µM (active); `COC(=O)c1[nH]c2ccc(Cl)cc2c1NC(=O)Oc1ccccc1`: 18.5 µM (active); `NC(=S)N/N=C/c1cccc(O)c1O`: 32.6 µM (active). In general, inhibition refers to the relative decrease from the control value, in per cent. Regarding `CC1CCCN(CCOc2ccc3ccccc3c2Br)C1` (centres undefined), the “inhibition” value is 10.3%. On the same count and under the same terms, next, `CCOc1cc(-c2cc(-c3ccc(N)cc3)nc(N)c2C#N)ccc1O`: 0.56%; `CC1CC(C)CN(CC(=O)NC(c2ccccc2)c2ccccc2)C1` (centres undefined): 10.7%.

With `Cc1sc2ccc3sccc3c2[n+]1C`, the “inhibition” value was 0.22%.

In the case of `CC1CC(C)CN(C2CCN(Cc3cccnc3)CC2)C1` (centres undefined), the “inhibition” value was 29.8%. Same read-out and setting: for `CN(CCOc1ccc(Cl)c(Cl)c1)Cc1ccccc1` the value was 7.09%. Still for that read-out and setting: for `CN(CC(=O)NCc1ccccc1)Cc1cccc(F)c1` the value was 26.6%; for `Cc1ccc(N2C(S)=C(C#N)C(=O)NC23CCCCC3)cc1`, 4.43%. For the molecule `CCN(CC)S(=O)(=O)c1ccc(C)c(NC(=O)CN2CCN(C)CC2)c1`, the “inhibition” value is 11.1%. On the same count and under the same terms, next, `Cc1ccc(NC(=O)CN2CCN(C)CC2)cc1Br`: 20.3%.

As to `CCCCCCCCCCCCCCCC[n+]1ccccc1`, the “inhibition” value is 4.98%.

For the molecule `CCN(CC)CCCNCC(=O)Nc1ccc2c(c1)CCC2`, the “inhibition” value was 17.8%. Still for that read-out and setting: next, `C#CCOCCOCCOCCNc1nc(N2CCN(C(=O)[C@H](CCCCN)n3cc([C@@H](N)C(C)CC)nn3)CC2)nc(N2CCN(C(=O)[C@H](CCCCN)n3cc([C@@H](N)CC(C)C)nn3)CC2)n1` (some centres undefined): 3.89%.

As to `O=C(/C(=C/c1ccccc1)n1cncn1)c1ccc(Cl)cc1Cl`, the “inhibition” value was -3.68%. `Cc1cc(-c2n[nH]c(=S)n2/N=C/c2sccc2C)n[nH]1`: the IC50 is 62.4 µM (active). For the molecule `COc1cc(/C=N/NC(=O)c2cn(-c3cccc(C)n3)cn2)ccc1O`, the IC50 was 37.3 µM (active).

Take `CN=c1scc(C)n1/N=C/c1cc(Br)c(O)c(OC)c1`: the IC50 was 12.6 µM (active). Take `COc1cc(/C=N/NC(=O)c2ccccc2NS(=O)(=O)c2cccs2)ccc1O`: the IC50 is 79 µM (active). Consider `N=C(N)c1ccc(N=Nc2c(O)ccc3c2[nH]c2ccccc23)cc1`, for which the IC50 was 18 µM (active). In the case of `Cc1ccc(/C=C/C(=O)Nc2ccc([N+](=O)[O-])c(NC(=O)/C=C/c3ccc(C)o3)c2)o1`, the “inhibition” value is -7.16%. Take `Cc1ccsc1/C=N/Nc1nc2ccccc2[nH]1`: the IC50 was 26 µM (active). As for `CSc1sccc1/C=C(/C#N)C(=O)c1ccco1`, the “inhibition” value was 3.74%.

With `COc1cc(N)c2ncccc2c1OC`, the IC50 was 63.8 µM (active). Regarding `CN1/C(=N\O)c2cccc3cccc1c23`, the IC50 was 54 µM (active). The same measure, in the same setting: next, `Cn1c(N/N=C/c2c[nH]c3ccccc23)nc2ccccc21`: 40.6 µM (active).

In the case of `NSc1nc(N)c2nc(-c3ccccc3)c(-c3ccccc3)nc2n1`, the “inhibition” value was 5.16%. Turning to `COc1cc2c(CCNC(C)=O)c[nH]c2cc1O`, the IC50 was 50.7 µM (active). For `COc1ccc(Nc2ccc3ccccc3c2)cc1`, the IC50 is 66.9 µM (active). On the same count and under the same terms, next, `CCc1ccc(CNc2ccc(N3CCN(C(C)=O)CC3)cc2)cc1`: 9.1 µM (active). With `Cc1ccc(C)c(S(=O)(=O)N2CCN(CC(=O)N3CCc4ccccc4C3)CC2)c1`, the “inhibition” value is 24.3%.

`COC(=O)c1ccc(CNC(=O)COC(=O)/C=C/c2ccc(O)c(OC)c2)cc1`: the IC50 is 31 µM (active). As to `O=C1C(=Cc2ccco2)CCC1=Cc1ccco1`, the “inhibition” value was -16.6% [at 10 µM]. For `CC(C)C(=O)Nc1ccc(Nc2ccccc2)cc1`, the half-maximal inhibitory concentration (IC50) is 52.3 µM (active). The same measure, in the same setting: next, `COc1ccc(NCc2ccc([N+](=O)[O-])s2)c(OC)c1`: 33.3 µM (active); `Cc1sc2ncnc(N/N=C/c3ccc(O)cc3)c2c1C`: 48.3 µM (active). Regarding `CCn1c(-c2ccccc2)csc1=Nc1ccc(O)cc1`, the IC50 is 35.8 µM (active).

On to `CC(C)NCC#CCOc1ccc(Cl)cc1`, for which the “inhibition” value is 15.6%. As for `Cc1nc(S/C(=C\c2ccc(-c3ccc(C(=O)O)c(Cl)c3)o2)C(=O)O)n[nH]1`, the “inhibition” value was 8.4%. For the molecule `C=CCOC(=O)c1cc(-c2ccc(/C=C3\C(=O)NC(=O)C(C#N)=C3C)o2)ccc1Cl`, the “inhibition” value was 5.47%. Consider `Cc1cc(/C=C2\SC(=S)NC2=O)cc(C)c1O`, for which the IC50 was 29.1 µM (active). Turning to `COC(=O)c1[nH]c2ccccc2c1NC(=O)Oc1ccccc1`, the half-inhibitory concentration (IC50) was 15.6 µM (active). Take `Cc1ccccc1CN1CCN(C(=O)c2cccc3ccccc23)CC1`: the “inhibition” value is 8.55%. In the case of `CCCSC1=N/C(=C\C=C\c2ccco2)C(=O)S1`, the “inhibition” value is -4.75%.

Turning to `CC(C)N=c1scc(-c2ccco2)n1/N=C/c1ccc(O)c(O)c1`, the concentration for half-maximal inhibition (IC50) is 63.8 µM (active). For `O=C1CCCCC/C1=N/Nc1ccc(OCc2ccccc2)cc1`, the “inhibition” value was 0%. Still for that read-out and setting: for `N#CC1=C(S)N(c2ccccc2)C(c2ccc(-c3ccccc3Cl)o2)NC1=O` (centres undefined) the value was 5.31%.

Regarding `CCC(c1nnnn1Cc1ccccc1)N1CCN(c2ccc(OC)cc2)CC1` (centres undefined), the “inhibition” value was 21.9%. On to `S=C(c1ccccc1)N1CCN(c2ccccc2)CC1`, for which the “inhibition” value is 3.57%.

As to `COc1cc(/C=N/NC(=O)CCn2nnc3ccccc32)ccc1O`, the IC50 is 53.8 µM (active). On the same count and under the same terms, next, `COc1cc(/C=N/n2c(-c3cc(C)[nH]n3)n[nH]c2=S)cc(OC)c1O`: 55.6 µM (active).
